Values without a mark were called inactive.
Tested on: Aedes aegypti larvae
Assay: larval motility relative to same well at 0 h (fraction); higher = more motile (less active compound), active = 0.4 or less
Conditions: 10 µM
In short: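 Compounds at 10 µM (1% v/v DMSO) were applied to about 10 Aedes aegypti larvae per well in 100 µL, with every plate including solvent and larvicide control wells. Motility movies were taken with INVAPP at 0, 2 and 24 h, and results are medians of three independent larval batches. Relative motility is each well's score expressed as a fraction of its own first score.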

| SMILES | larval motility (2 h) | larval motility (24 h) |
| --- | --- | --- |
| OC[C@@H]1CC[C@H](n2cnc3c(O)ncnc32)O1 | 1.15 | 0.963 |
| O=S(=O)(Nc1ccc(O)cc1)c1cccc2cccnc12 | 1.06 | 0.629 |
| CCN(CC)S(=O)(=O)c1ccc(Cl)c(C(=O)Nc2sc3c(c2C#N)CCCC3)c1 | 1.52 | 2.15 |
| c1ccc(-c2nnc3c4ccccc4c(N4CCNCC4)nn23)cc1 | 0.808 | 1.34 |
| CC[N+]1(C/C2=C/CCCCCC2)CCC(NC(=O)C2c3cc(Cl)ccc3Oc3ccc(Cl)cc32)CC1 (configuration not stated) | 1.22 | 0.723 |
| Nc1nc2c(Cc3cccnc3)c[nH]c2c(=O)[nH]1 | 0.722 | 0.771 |
| CC(C)=CCC/C(C)=C/CNCCNC1C2CC3CC(C2)CC1C3 (configuration not stated) | 0.85 | 0.924 |
| CCCCCOc1ccc(/C=C2\Oc3c(ccc(O)c3O)C2=O)c(O)c1 | 0.621 | 1.4 |
| C[C@H]1CC[C@@]2(O)C(C)(C)[C@@H]3CC[C@@]2(C)[C@H]1C3 | 0.756 | 0.757 |
| OB1OCc2c1ccc(Cl)c2F | 0.987 | 1.19 |
| COc1ccc(C[C@@H](C)[C@@H](C)Cc2ccc(OC)c(OC)c2)cc1OC | 0.799 | 0.813 |
| O=C(O)/C=C/C=C/c1cccc(Oc2cc(Cl)cc(Cl)c2)c1 | 1.55 | 0.995 |
| Cc1ccc(Oc2ccccc2-c2csc(NC3=NCCCN3)n2)c(C)c1 | 0.774 | 0.786 |
| NC[C@H]1O[C@H](O[C@H]2[C@H](O)[C@@H](O[C@H]3O[C@H](CO)[C@@H](O)[C@H](N)[C@H]3O)[C@H](N)C[C@@H]2N)[C@H](N)C[C@@H]1O | 0.727 | 1.43 |
| Nc1nc(C(F)(F)F)cc2c1[nH]c(=O)n2Cc1ccccc1 | 0.857 | 0.614 |
| Fc1ccc(-c2nc(-c3c[nH]c4ccc(Br)cc34)[nH]c2-c2ccc(F)cc2)cc1 | 0.737 | 0.9 |

| SMILES | larval motility (2 h) | larval motility (24 h) |
| --- | --- | --- |
| COC(=O)Nc1nc2cc(Sc3ccccc3)ccc2[nH]1 | 0.997 | 0.306 (active) |
| O=c1[nH]c(=O)n(Cc2cccc(Oc3ccccc3)c2)cc1Nc1ccccc1 | 0.698 | 0.791 |
| Cc1cccc(CC(=O)N[C@H]2CCOC2=O)c1 | 1.05 | 1.31 |
| Fc1ccc2c(/C=C/c3cccnc3)c[nH]c2c1 | 1.04 | 0.678 |
| O=C(Nc1nnc(-c2ccccc2)o1)c1ccc(F)cc1 | 0.832 | 0.868 |
| Nc1nc(Nc2ccc3nc(-c4ccc(F)cc4)cc(N)c3c2)cc(-c2ccccc2)n1 | 0.547 | 0.261 (active) |
| Nc1nc(F)nc2c1ncn2[C@H]1O[C@@H](CO)[C@H](O)[C@@H]1O | 0.949 | 0.854 |
| O=C(O)c1cc(-c2ccc(Br)cc2)nc2ccc(Cl)cc12 | 1.05 | 0.76 |
| Cc1cc(C2CCCCC2)n(O)c(=O)c1 | 0.66 | 1.09 |
| CC(C)CCN1C(=O)C(C2=NS(=O)(=O)c3cc(NS(C)(=O)=O)ccc3N2)=C(O)[C@@H]2[C@H]3CC[C@H](C3)[C@@H]21 | 0.853 | 0.888 |
| COc1ccc(OCc2ccc(COc3c(Cl)cccc3Cl)cc2)c(Cl)c1 | 1.19 | 1.03 |
| CC(=O)NC[C@H]1CN(c2ccc(N3CCSCC3)c(F)c2)C(=O)O1 | 0.531 | 1.07 |
| CC(C)C(=O)N[C@H]1[C@H]([C@H](O)[C@H](O)CO)OC(C(=O)O)=C[C@@H]1N=[N+]=[N-] | 1.64 | 1.56 |
| Cc1cc(-c2ccccc2)c(C(=O)C(=O)Nc2ccc(N3CCN(c4ncc(F)cn4)CC3)cc2)n1C | 0.636 | 0.529 |
| CC(C)Cn1c(=O)n(C)c(=O)c2c(-c3cncn3C)n(Cc3cccc4ccccc34)nc21 | 0.612 | 0.874 |

— the supplement of paper PMC8540655
